From PubChem BioAssay
Compounds with a hit are over-represented: about 11% of the library has one in this group of screens.
NS1 function inh: blocks influenza NS1 protein function. Potency, µM (top dose mostly 46.1 µM), for the others: at the top dose activity, positive = more growth. 270,000 tested, 0.4% active; calls by dose curve; further: actives are rising curves; nearly all actives have a fitted effect of over 50% in size
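Read-out: OD600 growth recovery of NS1-expressing budding yeast. Cells grown overnight at 30C in -URA glucose medium, washed, resuspended and diluted 1:100 in 2% galactose assay medium, pH 6.0. Same strain lacking NS1 served as positive control.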
Pf growth 48h: P. falciparum growth inhibition at 48 hours (one generation) | Potency, µM (titrated, usually from 28.7 µM), inactives show top-dose activity change, negative = inhibition, actives largely listed as inhibitors | P. falciparum luciferase growth in erythrocytes, 48 h | 310,000 tested, 5.9% active; further: on the % scale 0 is the no-effect control and ±100 the full control effect
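Growth was read as firefly luciferase luminescence after a 48 h, 37 C, 5% CO2 exposure of compounds to reporter-bearing P. falciparum cultures (0.1% parasitemia, 2% hematocrit final) in Albumax-supplemented RPMI 1640.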
Pf growth 96h: P. falciparum growth inhibition at 96 hours | P. falciparum luciferase reporter growth, 96 h | Potency, µM (series often up to 28.7 µM), for the others: at the top dose activity change, negative = inhibition, most hits filed as inhibitors | 320,000 tested, 6.9% active; further: on the % scale 0 is the no-effect control and ±100 the full control effect
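P. falciparum expressing integrated firefly luciferase grown in erythrocytes (2% hematocrit, 0.05% parasitemia final) with compounds for 96 hours at 37 C, 5% CO2. Growth inhibition read as loss of luminescence after adding luciferase detection reagent.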
AMA1-RON2 inh: AMA1-RON2 (P. falciparum) interaction inhibition; AlphaScreen AMA1-biotinylated RON2 peptide binding; Potency, µM (top dose mostly 58.2 µM), inactives show at the top dose activity change, negative = inhibition, usual class: inhibitors; 360,000 tested, 0.2% active;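 further: 0% = vehicle wells and -100% = peptide control; nearly all actives have a fitted effect of over 45% in size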
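AMA1 (3D7) with his tag at 25 nM final met compounds first, then biotinylated RON2 peptide at 25 nM; detection used donor plus acceptor beads, 10 µg/mL apiece, read by AlphaScreen after 30 min at room temperature.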
Sm TGR block: blocks Schistosoma mansoni thioredoxin glutathione reductase; 360,000 tested, 3% active; Potency, µM (doses to about 114 µM), inactives show at the top dose activity change, negative = inhibition, actives largely listed as inhibitors; purified TGR, DTNB reduction, TNB absorbance 405 nm; AID 485364; Q962Y6; further: on the % scale 0 is the no-effect control and ±100 the full control effect; nearly all actives have a fitted effect of over 60% in size
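TGR 20 nM + NADPH 100 uM (dispensed conc.), cpd preinc 15 min RT; start with NADPH (500 uM addition) then DTNB (15 mM addition). Kinetic TNB absorbance, 405 nm filter. Four-parameter Hill fit across titration.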
The depositor's hits bear a star; ? = inconclusive; · = no result shown. Unless noted, the call rests on the fitted dose curve; in most records, active means well fitted curve in the direction sought with a large enough effect; inconclusive means small, poorly fitted or top-dose-only effect, or another doubt; inactive means no such curve, though single readings can be large; an effect the other way counts as inactive or inconclusive. Potency means the concentration at half of the fitted maximal effect.

SMILES	NS1 function inh	Pf growth 48h	Pf growth 96h	AMA1-RON2 inh	Sm TGR block
CCCCn1c(N)c(N(CC(C)C)C(=O)COC(=O)Cc2cccc(OC)c2)c(=O)[nH]c1=O	·	?	1%	14%	-1%
CCOC(=O)N1CCN(CC(=O)Nc2sc(CC)cc2C(=O)c2ccc(OC)cc2)CC1	16%	?	10µM*	-5%	-8%
O=C(O)c1ccc2cccnc2n1	·	-6%	0%	14%	32µM*
CCN(C(=O)c1cc2cccc(OC)c2oc1=O)C1CCCCC1	1%	?	1.5µM*	2%	-14%
CCOC(=O)C1CCN(C(=O)CCNS(=O)(=O)c2cc(Br)cnc2N)CC1	7%	?	2%	-2%	2%
O=C(O)c1ccc(C2CCCCC2)cn1	-31%	?	-9%	13µM*	3%
Cc1ccccc1-c1nc(CS(=O)(=O)CC(=O)NCCc2ccccc2)c(C)o1	12%	8%	?	-12%	?
COc1ccc(OC)c(NC(=O)CN2C(=O)NC3(CCCc4ccccc43)C2=O)c1 (centres undefined)	·	-20%	?	9%	-5%
Cc1ccc(-c2nnc(SCC(=O)N3CCc4ccccc43)o2)cc1	·	·	·	·	-10%
COc1ccc(CCCc2nnc(SCC(=O)Nc3cccc(F)c3C)o2)cc1	·	·	·	·	6%
COc1ccccc1CN(Cc1cc2c(C)ccc(C)c2[nH]c1=O)Cc1nnnn1Cc1ccco1	8%	4.7µM*	·	-9%	45µM*
CC1CC(OC(=O)c2ccccc2)(c2ccccc2)C(C)CN1C (centres undefined)	-2%	6.6µM*	?	0%	34%
COc1ccc(NC(=O)CCCn2c(=O)c3sccc3n(Cc3ccc(C)cc3C)c2=O)cc1	10%	-2%	8.3µM*	2%	-12%
CCOC(=O)C1=NN(c2ccccc2)C2(S1)SC(C(C)=O)=C(C)N2c1ccccc1 (centres undefined)	-4%	0%	·	?	-13%
CCCCCCNc1ncnc2c1sc1nc(N3CCOCC3)c3c(c12)CCCC3	·	·	·	·	4%
C=CCN(c1ccc(C(=O)NC(C)C)cc1)S(C)(=O)=O	-1%	17%	·	4%	-31%
CNC(=S)NNC(=O)COc1ccccc1C	-10%	-12%	7%	0%	7%
COC(=O)[C@]1(C)CCC[C@@]2(C)C3CC[C@@]4(C)C[C@]3(CCC21)CC(=O)N4Cc1ccc(OC)cc1 (some centres undefined)	·	1.7µM*	1.5µM*	-12%	-3%
COC(=O)C1=CN(Cc2ccccc2)C=C(C(=O)OC)C1c1ccc(O)c(OC)c1	7%	13µM*	240%	8%	-14%
Nc1c(S(=O)(=O)c2cccs2)c2nc3ccccc3nc2n1Cc1cccs1	-13%	?	8.3µM*	-1%	10%
COc1ccc(N2CCN(C(=O)c3cc(-c4cc(OC)ccc4OC)nc4ccccc34)CC2)cc1	20%	?	-15%	5µM*	-2%
CC(C)CC(=O)NC1CC(=O)N(c2ccc3c(c2)OCCO3)C1 (centres undefined)	·	·	·	·	-4%
O=C(O)CCCNc1cc(N2CCN(C(=O)c3ccco3)CC2)c2noc3c2c1C(=O)c1ccccc1-3	22%	?	?	-27%	6.3µM*
Cc1ccc2cc(CN(C(=O)c3ccco3)c3ccccc3)c(=O)[nH]c2c1	6%	-10%	?	-11%	32µM*
CCCC(=O)OCCNc1cc(SCCC(=O)OC)c2nonc2c1[N+](=O)[O-]	-23%	-7%	30%	-8%	3.5µM*
SMILES	NS1 function inh	Pf growth 48h	Pf growth 96h	AMA1-RON2 inh	Sm TGR block
CC(=O)N(Cc1cc2c(C)cc(C)cc2[nH]c1=O)C1CCCCC1	0%	?	·	-1%	2%
CC(=O)Nc1ccc(NC(=O)c2c(C)noc2C)cc1	3%	4.7µM*	?	-8%	1%
COc1ccc(CNc2ncnc3cc(OC)c(OC)cc23)cc1	1%	4.1µM*	2.1µM*	-3%	-14%
COc1ccc(CCNC(=O)C(=O)NCC2OCCN2S(=O)(=O)c2ccc3c(c2)OCCO3)cc1 (centres undefined)	9%	7%	?	-4%	-2%
O=C(c1ccco1)N(Cc1ccccc1)Cc1ccccn1	1%	12%	11%	19%	·
CC1CCC/C(=N\NC(=S)NCc2ccccc2)C1 (centres undefined)	6%	·	?	47%	-16%
Cc1ccc(NC(=O)c2ccc(F)cc2)nc1	1%	-9%	5.2µM*	-3%	4%
COc1ccc(CC(=O)Nc2cc3oc4ccccc4c3cc2OC)cc1	13%	46%	10µM*	7%	-2%
COC(=O)[C@@]1(Cc2ccc(F)cc2)[C@H]2c3cc(C(=O)N(C)C)n(Cc4ccc(OC)c(OC)c4)c3C[C@H]2CN1C(=O)c1ccccc1	-14%	?	5.2µM*	-19%	-12%
CCCCCCN(CCCCCC)C(=O)Cc1c(-c2ccc(F)cc2)[nH]c2ccccc12	-10%	5.9µM*	?	4%	-3%
CCCn1c(CCC(=O)O)ccc1-c1cccs1	-34%	1%	8%	-21%	3.5µM*
Cc1noc(C)c1Cn1c(C)c(C(=O)NCc2ccc3c(c2)OCCO3)sc1=O	·	·	·	-2%	·
O=C(COc1ccc(Cl)cc1Br)Nc1ccccc1N1CCCC1	·	?	?	?	19%
N#Cc1c(NC(=O)/C=C/C(=O)O)sc2c1CCN(Cc1ccccc1)C2	4%	-29%	10µM*	10%	25µM*
COC(=O)C1CCN(Cc2ccc(OCCCN3CCN(c4ccc([N+](=O)[O-])cc4)CC3)cc2)CC1	-6%	2.3µM*	10µM*	-8%	5%
Cc1ccc(S(=O)(=O)N2CCN(C(=O)CCc3nc4ccccc4c(=O)[nH]3)CC2)c(C)c1	·	?	12µM*	10%	6%
Cc1cc(/C=C(\C#N)c2nc3ccccc3[nH]2)c(C)n1C	17%	-22%	-99%	-6%	-3%
N#CC1=C2SCN(C3CCCCC3)CN2C(=O)CC1c1ccc(Cl)cc1 (centres undefined)	·	·	·	·	7.9µM*
C[C@@H]1CN([C@@H](C)CO)C(=O)CCCn2nncc2CO[C@H]1CN(C)Cc1ccc(Oc2ccccc2)cc1	·	·	·	13%	·
